Reference: PubChem BioAssay AID1159580 (chemical genetic matrix, 2015)
“And” between values parts separate entries of the source, which are not always exact repeats. Equal values may be shown once. Out of some 5,500 compounds screened, about 2,000 (36%) were called active. Roughly 18% stayed inconclusive and do not appear here. Cut-off read from the data, not from the text of the source: active = normalized growth mostly below about 0.91 (no sharp cut-off); inconclusive = no clear call, values can overlap the other calls; inactive = mostly above about 0.92. The list shows a part of the results.

Experiment: chemical genetic growth profiling, strain panel (AID 1159580);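 note: tested at 20 µM; growth read once vehicle control cultures reached saturation at 30 °C; 1 = growth at the plate median or of vehicle wells; lower values mean less growth of the strain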
Conditions: S. cerevisiae deletion strains, growth OD

Measured: normalized growth

OC(c1cc(C(F)(F)F)nc2c(C(F)(F)F)cccc12)C1CCCCN1 (stereo not drawn)
inactive: locus YAL021C, strain ccr4, stronger effect = lower value 0.995 | locus YAL026C, strain drs2, stronger effect = lower value 0.972 | locus YAL030W, strain snc1, stronger effect = lower value 1.02 | locus YBL061C, strain skt5, stronger effect = lower value 1.01 | locus YBR009C, strain hhf1, stronger effect = lower value 1.01 | locus YBR021W, strain FUR4, stronger effect = lower value 0.965 | locus YBR023C, strain chs3, stronger effect = lower value 1 | locus YBR171W, strain sec66, stronger effect = lower value 1.02 | locus YBR229C, strain ROT2, stronger effect = lower value 0.988 | locus YBR231C, strain swc5, stronger effect = lower value 1.01 | locus YBR279W, strain paf1, stronger effect = lower value 1.02 | locus YCL011C, strain gbp2, stronger effect = lower value 1.01 | locus YCL016C, strain dcc1, stronger effect = lower value 1 | locus YCL029C, strain bik1, stronger effect = lower value 0.999 | locus YCL069W, strain vba3, stronger effect = lower value 0.999 | locus YCR088W, strain abp1, stronger effect = lower value 1.01 | locus YDL005C, strain med2, stronger effect = lower value 1.01 | locus YDL035C, strain GPR1, stronger effect = lower value 0.968 | locus YDL040C, strain nat1, stronger effect = lower value 1.02 | locus YDL074C, strain BRE1, stronger effect = lower value 0.945 | locus YDL101C, strain DUN1, stronger effect = lower value 0.993 | locus YDL134C, strain PPH21, stronger effect = lower value 0.966 | locus YDL185W, strain tfp1, stronger effect = lower value 0.979 | locus YDL192W, strain arf1, stronger effect = lower value 0.997 | locus YDR001C, strain nth1, stronger effect = lower value 1.01 | locus YDR069C, strain doa4, stronger effect = lower value 1.01 | locus YDR101C, strain arx1, stronger effect = lower value 0.993 | locus YDR137W, strain rgp1, stronger effect = lower value 1.12 | locus YDR150W, strain NUM1, stronger effect = lower value 0.995 | locus YDR159W, strain sac3, stronger effect = lower value 0.999 | locus YDR162C, strain NBP2, stronger effect = lower value 0.969 | locus YDR195W, strain ref2 1.02 | locus YDR297W, strain sur2, stronger effect = lower value 1.01 | locus YDR318W, strain mcm21, stronger effect = lower value 0.988 | locus YDR334W, strain swr1, stronger effect = lower value 1.01 | locus YDR335W, strain msn5, stronger effect = lower value 1.01 | locus YDR388W, stronger effect = lower value 0.995 | locus YDR392W, strain spt3, stronger effect = lower value 0.997 | locus YDR502C, strain sam2, stronger effect = lower value 0.987 | locus YEL003W, strain gim4, stronger effect = lower value 1.02 | locus YEL037C, strain rad23, stronger effect = lower value 1.02 | locus YEL061C, strain CIN8 (second series), stronger effect = lower value 1 | locus YEL061C, strain CIN8, stronger effect = lower value 0.994 | locus YER015W, strain faa2, stronger effect = lower value 1.01 | locus YER016W, strain bim1, stronger effect = lower value 1.01 | locus YER110C, stronger effect = lower value 0.996 | locus YER111C, strain swi4, stronger effect = lower value 1.01 | locus YER155C, strain BEM2 (second series), stronger effect = lower value 1.02 | locus YER155C, strain BEM2, stronger effect = lower value 0.997 | locus YER167W, strain BCK2, stronger effect = lower value 0.971 | locus YFR010W, strain ubp6, stronger effect = lower value 1 | locus YGL078C, strain dbp3, stronger effect = lower value 0.985 | locus YGL086W, strain mad1, stronger effect = lower value 0.988 | locus YGL167C, strain pmr1, stronger effect = lower value 1.02 | locus YGL173C, strain kem1, stronger effect = lower value 1.02 | locus YGL227W, strain vid30, stronger effect = lower value 1 | locus YGL240W, strain doc1, stronger effect = lower value 1.03 | locus YGL248W, strain PDE1, stronger effect = lower value 0.997 | locus YGL253W, strain hxk2, stronger effect = lower value 1 | locus YGR078C, strain PAC10, stronger effect = lower value 0.98 | locus YGR135W, strain pre9, stronger effect = lower value 0.973 | locus YGR229C, strain SMI1, stronger effect = lower value 0.95 | locus YGR252W, strain gcn5, stronger effect = lower value 0.922 | locus YHR013C, strain ard1, stronger effect = lower value 1 | locus YHR027C, strain rpn1, stronger effect = lower value 1.02 | locus YHR030C, strain SLT2, stronger effect = lower value 0.994 and 0.969 | locus YHR079C, strain IRE1 (second series), stronger effect = lower value 0.985 | locus YHR079C, strain IRE1, stronger effect = lower value 0.984 | locus YHR094C, strain hxt1, stronger effect = lower value 0.988 | locus YHR129C, strain ARP1, stronger effect = lower value 0.99 | locus YHR142W, strain chs7, stronger effect = lower value 0.984 | locus YHR200W, strain rpn10, stronger effect = lower value 0.996 | locus YIL066C, strain RNR3, stronger effect = lower value 0.973 | locus YIL073C, strain SPO22, stronger effect = lower value 0.979 | locus YIL125W, strain kgd1, stronger effect = lower value 0.995 | locus YIR030C, strain dcg1, stronger effect = lower value 0.99 | locus YJL092W, strain hpr5, stronger effect = lower value 1.01 | locus YJL095W, strain BCK1 (second series), stronger effect = lower value 1 | locus YJL095W, strain BCK1, stronger effect = lower value 0.969 and 0.948 | locus YJL115W, strain asf1, stronger effect = lower value 1.01 | locus YJL129C, strain trk1, stronger effect = lower value 1.02 | locus YJL134W, strain LCB3, stronger effect = lower value 0.993 | locus YJL154C, strain vps35, stronger effect = lower value 1.01 | locus YJL164C, strain tpk1, stronger effect = lower value 0.986 | locus YJL166W, strain qcr8, stronger effect = lower value 1.02 | locus YJL168C, strain set2, stronger effect = lower value 0.99 | locus YJL187C, strain SWE1 (second series), stronger effect = lower value 0.991 | locus YJR043C, strain POL32, stronger effect = lower value 0.979
